{"source": "PubChem BioAssay AID485313", "about": "(National Center for Advancing Translational Sciences (NCATS), 2010)", "note": "About 7,600 (2.4%) of roughly 320,000 compounds were called active. Another 3% or so got no clear call; they are omitted. Calls come from the whole dose curve; as a rule, active = well fitted activation curve with a large enough effect; inconclusive = small, poorly fitted or top-dose-only effect; inactive = no such curve, though single readings can be large or run the other way. What follows is part of a selection rich in actives, with near analogues and random picks from the rest. Entries that show only a call come without a potency. Potency is the fitted concentration of half-maximal effect.", "data": [{"experiment": "qHTS Assay for NPC1 Promoter Activators; note: nearly all actives have a fitted effect of over 60% in size", "details": "Huh7 NPC1 promoter luciferase reporter, 24 h; series mostly up to 9.22 µM", "outline": "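Luciferase expression driven by the NPC1 promoter was measured in stably transfected Huh7 cells after a 24 h compound incubation, using a luciferase reagent and a luminescence read.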", "values": [{"molecule": "CSc1ccccc1OCc1cc(C(=O)N(C)CCc2c(C)n[nH]c2C)no1", "Potency": "inactive"}, {"molecule": "COc1ccccc1N1CC(C(=O)NCCN2C(=O)S/C(=C\\c3cccnc3)C2=O)CC1=O", "note": "(configuration not stated)", "Potency": "inactive"}, {"molecule": "CN(CCOc1ccccc1)C(=O)c1cc(COc2c(F)cccc2F)on1", "Potency": "inactive"}, {"molecule": "CCc1sc(C(=O)N2CCN(CC(=O)Nc3cccc(F)c3)CC2)cc1C", "Potency": "inactive"}, {"molecule": "Cc1noc(C)c1C(=O)NCC1COc2ccccc2O1", "note": "(configuration not stated)", "Potency": "inactive"}, {"molecule": "C=CCSc1nnc(NC(=O)c2ccc(NC(C)=O)cc2)s1", "Potency": "inactive"}, {"molecule": "O=C(/C=C/c1ccco1)Nc1ccc(Oc2ccccc2)cc1", "Potency": "3980 nM (active)"}, {"molecule": "O=C(c1ccc(Cl)c(S(=O)(=O)N2CCCCCC2)c1)N1CCN(c2ccc(O)cc2)CC1", "Potency": "inactive"}, {"molecule": "COc1ccc(C(=O)NCc2nnc(SCCOc3ccccc3)n2C)cc1", "Potency": "inactive"}, {"molecule": "O=C(NC1CCCCCC1)c1cccnc1Sc1ccc(Cl)cc1", "Potency": "inactive"}, {"molecule": "O=C(OCC(=O)N1CCCC1)c1ccc(Cl)nc1", "Potency": "inactive"}, {"molecule": "COc1ccc(CSc2nnnn2-c2ccc(O)cc2)cc1F", "Potency": "inactive"}, {"molecule": "COc1ccc(C(=O)NCC2CCCCC2)cc1S(=O)(=O)N1CCCC1", "Potency": "inactive"}, {"molecule": "O=C(/C=C/c1ccc(N2CCOCC2)cc1)c1ccccc1", "Potency": "2000 nM (active)"}, {"molecule": "CCc1ccc(C(=O)N2CCN(S(=O)(=O)c3sc(C(=O)O)c(C)c3C(=O)O)CC2)cc1", "Potency": "inactive"}, {"molecule": "CCC(=O)Nc1ccc(C(=O)Nc2cccc(OC)c2)cc1", "Potency": "inactive"}, {"molecule": "Cc1ccc(S(=O)(=O)Nc2nc(C)cc(N/N=C/c3ccc(O)cc3)n2)cc1", "Potency": "inactive"}, {"molecule": "O=C(NNC(=S)Nc1ccc(Br)cc1Cl)c1ccco1", "Potency": "3550 nM (active)"}, {"molecule": "CCCN(CC(=O)NC(=O)NC1CCCCC1)CC(=O)Nc1cc(Cl)ccc1Cl", "Potency": "inactive"}, {"molecule": "Cc1ccc(C)c(OCC(=O)NNC(=O)C2CCC2)c1", "Potency": "inactive"}, {"molecule": "O=C(CSc1ccccc1)Nc1cccc(S(=O)(=O)N2CCCCC2)c1", "Potency": "inactive"}, {"molecule": "O=C(c1cc(-c2ccc(Cl)cc2)on1)N1CCN(c2ccccc2)CC1", "Potency": "inactive"}, {"molecule": "Nc1nonc1-c1noc(-c2ccc(Br)o2)n1", "Potency": "inactive"}, {"molecule": "CC(=O)c1sc(N/N=C/c2ccc(C(C)C)cc2)nc1C", "Potency": "1000 nM (active)"}, {"molecule": "CCOc1ccc(NC(=O)CN(C)C(=O)CSc2ccccc2)cc1OCC", "Potency": "inactive"}, {"molecule": "COC(=O)c1ccc(-c2c(-c3ccccc3)ncc3cc(OC)c(OC)cc23)cc1", "Potency": "inactive"}, {"molecule": "CCc1nc(Nc2ccc(NC(C)=O)cc2)c2oc3ccccc3c2n1", "Potency": "inactive"}, {"molecule": "O=C(Nc1cccnc1Cl)c1cc(-c2cccc(Cl)c2)on1", "Potency": "inactive"}, {"molecule": "CC(=O)Nc1ccc(NC(=O)COc2ccc(-c3ccccc3)cc2)cc1", "Potency": "inactive"}, {"molecule": "Cc1cccc(-n2cnc(C(=O)Nc3cccnc3)c2)n1", "Potency": "2820 nM (active)"}, {"molecule": "COC(=O)C1CCN(C(=O)c2cc(=O)[nH]c3ccccc23)CC1", "Potency": "inactive"}, {"molecule": "CC(C)C(NC(=O)c1c(F)cccc1F)C(=O)NCc1ccncc1", "note": "(configuration not stated)", "Potency": "inactive"}, {"molecule": "O=C(Nc1ccc(O)cc1)c1ccc(NC(=O)c2ccco2)cc1", "Potency": "inactive"}, {"molecule": "O=C(CN1CCCSc2ccccc21)N1CCN(S(=O)(=O)c2cccc(F)c2)CC1", "Potency": "inactive"}, {"molecule": "COc1ccccc1C(=O)NCCC(=O)NC1=NCCS1", "Potency": "inactive"}, {"molecule": "COc1cc(NC(=O)c2cccs2)ccc1NC(=O)c1ccccc1Cl", "Potency": "inactive"}, {"molecule": "COc1ccc(-c2noc(COc3ccc(Cl)c(C)c3)n2)cc1", "Potency": "inactive"}, {"molecule": "CC(C)Sc1ncnc2c1cnn2-c1ccccc1", "Potency": "3550 nM (active)"}, {"molecule": "Cc1cc(CO)nn1-c1ccc([N+](=O)[O-])cc1", "Potency": "inactive"}, {"molecule": "CCCc1nc2ccccc2c(=O)n1/N=C/c1ccc(O)c(O)c1", "Potency": "inactive"}, {"molecule": "COc1ccc(C2(C)ON(c3ccccc3C(F)(F)F)C2=O)cc1", "note": "(configuration not stated)", "Potency": "inactive"}, {"molecule": "O=C(NC1CCCCC1)c1ccc(-c2ccc(Cl)cc2)o1", "Potency": "3160 nM (active)"}, {"molecule": "CCN1C(=O)C(=O)N(CC(=O)Nc2cc(C)ccc2C)C1=O", "Potency": "inactive"}, {"molecule": "CCn1nc(C(=O)NNC(=O)C2CSC3(C)CCC(=O)N23)c2ccccc2c1=O", "note": "(configuration not stated)", "Potency": "inactive"}, {"molecule": "O=C(c1ccc(Cl)nc1)N1CCN(S(=O)(=O)c2ccc3c(c2)OCCO3)CC1", "Potency": "inactive"}, {"molecule": "COc1cccc(C2=CC(=O)C[C@H](c3ccc(OC)c(OC)c3)C2)c1", "Potency": "inactive"}, {"molecule": "O=C(Nc1ccccc1)c1ccco1", "Potency": "inactive"}, {"molecule": "COc1cc2ccccc2cc1C(=O)Nc1nc(C)c(C(C)=O)s1", "Potency": "3980 nM (active)"}, {"molecule": "c1ccc2[nH]c(-c3nc4ccccc4[nH]3)nc2c1", "Potency": "1260 nM (active)"}, {"molecule": "COc1ccccc1N1CCN(C(=O)C2Cc3ccccc3CN2C(=O)c2ccco2)CC1", "note": "(configuration not stated)", "Potency": "inactive"}, {"molecule": "Cc1ccccc1-n1c(C)cc(/C=C2\\NC(=O)NC2=O)c1C", "Potency": "3550 nM (active)"}, {"molecule": "Cc1ccc(F)cc1NC(=O)CSCc1c(C)noc1C", "Potency": "inactive"}, {"molecule": "C/C(=N\\NC(=S)Nc1ccc(C)cc1)c1cc2ccccc2o1", "Potency": "inactive"}, {"molecule": "CC1(C)CN(c2ccc(-c3ccnc4ncnn34)cc2)C1=O", "Potency": "inactive"}, {"molecule": "CCOc1ccc(N/C=C/C(=O)c2cc(OC)c(OC)c(OC)c2)cc1", "Potency": "inactive"}, {"molecule": "Cc1cccc(C)c1NC(=O)CSc1nc2c([nH]1)c(=O)n(C)c(=O)n2C", "Potency": "inactive"}, {"molecule": "O=C(/C=C/c1ccccc1[N+](=O)[O-])OCC(=O)N1CCCC1", "Potency": "inactive"}, {"molecule": "C/C(=N\\NS(=O)(=O)c1ccc(Br)cc1)c1cccs1", "Potency": "inactive"}, {"molecule": "Cc1cccc(C)c1NC(=O)COC(=O)c1c(C)nn(-c2ccccc2)c1C", "Potency": "inactive"}, {"molecule": "CCN(CC)S(=O)(=O)c1ccc(OC)c(NC(=O)CCc2c(C)noc2C)c1", "Potency": "inactive"}, {"molecule": "O=C(NCCc1ccc(C(F)(F)F)cc1)c1ccc2c(c1)OCO2", "Potency": "inactive"}, {"molecule": "Cc1cc(C)nc(NC(=O)/C=C/c2ccc(Cl)cc2)n1", "Potency": "inactive"}, {"molecule": "Cc1ccn(CCC(=O)N2c3ccccc3CC2C)n1", "note": "(configuration not stated)", "Potency": "inactive"}, {"molecule": "COc1ccc2nc(NC(=O)c3ccc(Br)s3)sc2c1", "Potency": "3980 nM (active)"}, {"molecule": "CCN1CCN(C(=O)N[C@@H](C(=O)N[C@@H]2C(=O)N3C(C(=O)O)=C(CSc4nnnn4C)CS[C@H]23)c2ccc(O)cc2)C(=O)C1=O", "Potency": "inactive"}, {"molecule": "Nc1ccc2nn(-c3ccc(Cl)cc3)nc2c1", "Potency": "447 nM (active)"}, {"molecule": "O=C(CCNS(=O)(=O)c1ccccc1)NCCSc1ccc(Br)cc1", "Potency": "inactive"}]}]}
